The record followed here is PubChem BioAssay AID504652 (National Center for Advancing Translational Sciences (NCATS), 2011).

Values joined by “and” are separate entries in the source; they are usually repeats but may differ in a detail not shown here. Identical values can stand only once. About 11,000 (3.1%) of roughly 360,000 compounds were called active. Shown is part of a subset that was picked to be rich in actives. A number with no mark means an inactive call. Cut-off read from the data, not from the text of the source: active = activity change below about -30%; inactive = the rest.
% is set by controls: 0 for no effect and ±100 for the full control effect.

The target in this experiment is D(1A) dopamine receptor (Homo sapiens) (UniProt P21728). Put plainly: Antagonist of Human D 1 Dopamine Receptor: qHTS. Particulars: HEK293 TREx D1 cells, calcium flux, dopamine EC80; at 10 µM; hits give low values. Summed up: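 Using tetracycline-induced force-coupled D1 Hek293 cells and a calcium dye, signals were followed for 180 s after compound, then for 180 s after EC80 dopamine, to detect inhibitors.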
D(1A) dopamine receptor (Homo sapiens), sequence (P21728 whole entry, looked up): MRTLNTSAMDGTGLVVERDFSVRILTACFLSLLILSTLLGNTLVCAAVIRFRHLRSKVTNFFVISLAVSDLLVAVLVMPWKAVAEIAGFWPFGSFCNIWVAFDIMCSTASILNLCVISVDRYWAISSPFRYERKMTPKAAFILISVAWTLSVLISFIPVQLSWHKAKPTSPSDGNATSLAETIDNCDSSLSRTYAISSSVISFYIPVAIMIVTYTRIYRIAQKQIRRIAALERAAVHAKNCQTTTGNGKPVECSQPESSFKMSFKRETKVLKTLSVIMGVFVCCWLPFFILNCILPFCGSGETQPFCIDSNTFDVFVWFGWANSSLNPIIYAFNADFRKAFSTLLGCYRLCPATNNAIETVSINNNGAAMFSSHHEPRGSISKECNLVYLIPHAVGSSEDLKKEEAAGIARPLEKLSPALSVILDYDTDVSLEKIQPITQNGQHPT
Background: qHTS replaces the single test concentration by a dilution series.
In the case of `Fc1ccc(CN2CCc3nc(Nc4ccccc4)ncc3C2)cc1F`, the activity change, negative = inhibition was 5.84%.

As for `O=C(Nc1nc2ccc(S(=O)(=O)N3CCCC3)cc2s1)C1CCCO1` (centres undefined), the activity change, negative = inhibition is -41.4% (active).

For `COc1ccc(CNc2cc(C)cc(C)c2)cc1OC`, the activity change, negative = inhibition was -45.1% (active).

In the case of `CCNS(=O)(=O)c1cc(-c2nnc(Nc3cccc(C(F)(F)F)c3)c3ccccc23)ccc1C`, the activity change, negative = inhibition is -6.09%.

As for `CCOc1c(OC)cccc1C(=O)NCC1(c2ccccc2)CCCC1`, the activity change, negative = inhibition is 19%.

With `O=c1c(NCc2cccs2)nccn1-c1ccccc1`, the activity change, negative = inhibition was -12.1%.

On to `CCOc1ccc(CNC(=O)c2cc(-c3ccc(Cl)s3)nc3ccccc23)cc1`, for which the activity change, negative = inhibition was 13.1%.

For `COc1ccc(-n2nc3c(c2NC(=O)Cc2cccc(C)c2)CS(=O)C3)cc1` (centres undefined), the activity change, negative = inhibition is -10.2%.

With `OC(COc1ccc2c(c1)CCC2)CN1CCN(c2cccc(Cl)c2)CC1` (centres undefined), the activity change, negative = inhibition was -0.524%.

`COc1cccc(Cn2c(CNS(=O)(=O)c3ccc(Cl)s3)nc3cccnc32)c1`: the activity change, negative = inhibition is 25.3%.

`Cc1cccc(CNS(=O)(=O)c2ccc(-c3cnc(C4CC4)o3)cc2)c1`: the activity change, negative = inhibition is -9.2% and -2.23%.

On to `Nn1c(SCC(=O)NC2CCCC2)nnc1-c1ccccc1F`, for which the activity change, negative = inhibition was 10.8%.

Regarding `Cc1c(C(=O)Nc2cccc(-c3nnc4n3CCCCC4)c2)oc2ccccc12`, the activity change, negative = inhibition was -14.2%.

For the compound `COc1ccc(C(=O)NCC(c2ccc(N(C)C)cc2)N2CCc3ccccc32)c(OC)c1` (centres undefined), the activity change, negative = inhibition is -5.15%.

Consider `CCCN(CCC)C(=O)C1CCCN(c2ncnc3c2nc2n3CCCCC2)C1` (centres undefined), for which the activity change, negative = inhibition is 11.5%.

Regarding `CC1CCC(N2CC(=O)N(CCC3=CCCCC3)C(c3ccc(F)cc3)C2=O)CC1` (centres undefined), the activity change, negative = inhibition was -13.9%.

On to `COc1ccc(-c2cccc(NS(=O)(=O)c3cc(C)c(OC)c(C)c3C)c2)nn1`, for which the activity change, negative = inhibition is -20.7%.

For the compound `Cc1ccc(Nc2ccc3cc(S(=O)(=O)N4CCCCC4)ccc3n2)cc1F`, the activity change, negative = inhibition is -15.5%.

As for `Cc1ccc(NC(=O)c2ccc(S(=O)(=O)NCC3CCCO3)cc2)cc1C` (centres undefined), the activity change, negative = inhibition is -12%.

Regarding `COc1ccc(-c2onc(C)c2C)cc1S(=O)(=O)NCc1cccs1`, the activity change, negative = inhibition was -23.8%.

As for `CCOc1ccc(C(=O)c2cn(Cc3ccc(F)cc3)c3ccc(F)cc3c2=O)cc1`, the activity change, negative = inhibition was -1.13%.

Turning to `OCCn1c(-c2ccccc2)csc1=Nc1ccccc1`, the activity change, negative = inhibition was -45.5% (active).

On to `O=C1N(Cc2ccccc2)c2ccc(Cl)cc2C1(O)c1c[nH]c2ccccc12` (centres undefined), for which the activity change, negative = inhibition is -8.31%.

Regarding `COc1ccc(Cl)cc1NC(=O)CCn1c(=O)c2cccn2c2ccccc21`, the activity change, negative = inhibition was -35% (active).

`Cc1[nH]n(C)c(=O)c1C(=O)c1c(-c2c(Cl)cccc2Cl)noc1C`: the activity change, negative = inhibition was -9.05%.

As for `CC(Sc1nnc(-c2cccs2)n1C1CC1)C(=O)NCC1CCCO1` (centres undefined), the activity change, negative = inhibition is -30.6% (active).

Regarding `CCOc1ccc(NC(=O)c2cc3c(=O)n(Cc4cccs4)ccc3nc2C)cc1`, the activity change, negative = inhibition is 2.95%.

Turning to `COc1ccc(C(CC(=O)Nc2ccc(C)cc2)NC(=O)C(F)(F)F)cc1` (centres undefined), the activity change, negative = inhibition is -43.5% (active).

Take `CCOc1cc2[nH]c(=O)n(Cc3ccc(C(=O)NCCN(CC)CC)cc3)c(=O)c2cc1OCC`: the activity change, negative = inhibition was 5.18%.

Regarding `Cc1ccc(NC(=O)c2cc(S(=O)(=O)NCCC3=CCCCC3)ccc2F)cc1C`, the activity change, negative = inhibition is -29.8%.

In the case of `CCC(=O)N(CCc1ccccc1)Cc1cc2cc(C)ccc2[nH]c1=O`, the activity change, negative = inhibition is 13.5%.

On to `COc1cc(Cl)c(S(=O)(=O)N2CCN(Cc3ccc4c(c3)OCO4)CC2)cc1Cl`, for which the activity change, negative = inhibition is 4.53%.

On to `CCOC(=O)c1scc(-c2ccccc2)c1S(=O)(=O)Nc1ccccc1F`, for which the activity change, negative = inhibition was -3.82%.

Turning to `COc1ccccc1CNC(=O)c1ccc(CS(=O)c2ccccc2Cl)o1` (centres undefined), the activity change, negative = inhibition is -4.03%.

Consider `O=C(NCc1ccc(Cl)cc1)c1ccc2c(c1)nnn2C1CCCC1`, for which the activity change, negative = inhibition was -8.94%.

For `CCN(CC)S(=O)(=O)c1ccc(NC(=O)c2cnc(C)cn2)cc1`, the activity change, negative = inhibition was 5.26%.

For the compound `O=C(CC(=O)Nc1ccc(Cl)c(Cl)c1)N/N=C/c1ccc(O)cc1`, the activity change, negative = inhibition is -37.9% (active).

In the case of `COc1ccc(-n2c(SCC(N)=O)nc3c(oc4ccccc43)c2=O)cc1`, the activity change, negative = inhibition was 10.8%.

For `CCc1cccc(C)c1NS(=O)(=O)c1ccc(-c2cc(C)no2)s1`, the activity change, negative = inhibition is 24.4%.

As for `COc1ccc(C(=O)OCC(=O)Nc2cccc(C(C)=O)c2)cc1OC`, the activity change, negative = inhibition is -4.31%.

Consider `O=C(Nc1ccc2nc(SCC(=O)N3CCCc4ccccc43)sc2c1)c1ccc(Cl)cc1`, for which the activity change, negative = inhibition was -13.6%.

Turning to `c1ccc(-n2ncc3c2ncn2c(C4CCCCC4)nnc32)cc1`, the activity change, negative = inhibition is -30.2% (active).

As to `CCc1ccc(NC(=O)c2nn(-c3ccc(C)cc3)c(=O)n(C)c2=O)cc1`, the activity change, negative = inhibition was -19.1%.

For the compound `CCC(=O)N1c2ccccc2CC1C(=O)N1CCN(c2ccccc2F)CC1` (centres undefined), the activity change, negative = inhibition is 10.1%.

`O=C(c1ccc(F)cc1)n1cc(C(=S)N2CCOCC2)c2ccccc21`: the activity change, negative = inhibition was -30.2% (active).

Regarding `Cc1cc(C(=O)N/N=C/c2ccc(O)c([N+](=O)[O-])c2)c(C)n1-c1ccc(F)cc1`, the activity change, negative = inhibition is -30% (active).

With `Cc1ccc(C(=O)Nc2nc(N)n(-c3ccccc3)n2)cc1`, the activity change, negative = inhibition was -1.57%.

As to `Cc1ccc(C)c(S(=O)(=O)N2CCN(C(=O)Nc3ccccc3)CC2)c1`, the activity change, negative = inhibition is -15%.

Consider `COc1ccccc1-c1ccnc2[nH]n(-c3ccccc3)c(=O)c12`, for which the activity change, negative = inhibition was -7.97%.

Regarding `COc1ccc(C2C(=O)N(C3CCCCCC3)CC(=O)N2CCc2ccc(Cl)cc2)cc1OC` (centres undefined), the activity change, negative = inhibition is 6.57%.

In the case of `Cc1ccc2nc(COc3ccccc3NC(=O)Nc3ccc(F)c(Cl)c3)cc(=O)n2c1`, the activity change, negative = inhibition was -18.5%.

In the case of `COc1ccccc1CNS(=O)(=O)c1cc2c3c(c1)CCC(=O)N3CCC2`, the activity change, negative = inhibition is -53% (active).

Consider `O=C(COc1ccccc1)N1CCN=C1SCc1cccc(F)c1`, for which the activity change, negative = inhibition was -31.4% (active).

With `COC(=O)C1(C)NC(c2ccc(C)cc2)C2C(=O)N(c3ccc(F)cc3)C(=O)C21` (centres undefined), the activity change, negative = inhibition was -8.61%.

Turning to `Cc1sc(C2C(C#N)=C(N)N(c3cccc(Cl)c3)C3=C2C(=O)CCC3)cc1CN1CCOCC1` (centres undefined), the activity change, negative = inhibition was -16.8%.

Take `COc1cccc(CN(C)CC2CCCN(CCc3ccc(Cl)cc3)C2)c1OC` (centres undefined): the activity change, negative = inhibition is -79.9% (active).

On to `Cc1c(NC(=O)CCCOc2ccccc2)cccc1[N+](=O)[O-]`, for which the activity change, negative = inhibition was 0.202%.

For the compound `CSc1cccc(NC(=O)CN2C(=O)CCc3cc(S(=O)(=O)N4CCCCC4)ccc32)c1`, the activity change, negative = inhibition was -0.775%.

`O=C(CN1CCc2ccccc2C1)Nc1cccc(S(=O)(=O)N2CCOCC2)c1`: the activity change, negative = inhibition was 27.4%.

As to `O=C(O)C(c1ccccc1)C1(O)CCCCC1` (centres undefined), the activity change, negative = inhibition is -1.48%.

With `O=S(=O)(NCCCN1CCOCC1)c1ccc(F)c(Cl)c1`, the activity change, negative = inhibition was -34.6% (active).

On to `Cc1cccc(NC(=O)CSc2nc3c([nH]c4ccccc43)c(=O)n2-c2cc(C)cc(C)c2)c1`, for which the activity change, negative = inhibition is 23.9%.

Consider `OCc1ccc(OCCCOc2cccc3cccnc23)cc1`, for which the activity change, negative = inhibition was -4.17%.

For the compound `COc1ccc(OCC(=O)Nc2cccc(C(=O)OCc3cc(=O)n4nc(C)sc4n3)c2)cc1`, the activity change, negative = inhibition is -3.25%.

`Cc1c(CNC(C)c2ccccc2)c(C(=O)O)c(C)n1Cc1c(F)cccc1Cl` (centres undefined): the activity change, negative = inhibition was 18.6%.

As for `CCOC(=O)N1CCc2c(sc3c2C(=O)NC(c2ccccc2F)N3)C1` (centres undefined), the activity change, negative = inhibition was 4.82%.

Consider `COc1cccc(C(=O)N(Cc2cccc(Cl)c2)Cc2ccco2)c1`, for which the activity change, negative = inhibition is -12.2%.

Take `COc1cccc(Cn2c(SCc3ccc(C(=O)N4CCC(C)CC4)cc3)nc3ccncc32)c1`: the activity change, negative = inhibition was -10.8%.

As for `Cc1ccc(-n2nnnc2CNC(=O)c2ccccc2C)cc1C`, the activity change, negative = inhibition is -3.19%.

Turning to `Cc1nn(C(C)C(=O)Nc2ccc(C(C)C)cc2)c(=O)c2c1sc1ccccc12` (centres undefined), the activity change, negative = inhibition was -14.9%.

On to `Cc1cc(OCCCN2CCN(Cc3ccccc3)CC2)ccc1[N+](=O)[O-]`, for which the activity change, negative = inhibition was -35.7% (active).

Turning to `Cc1nn(C(=O)c2c(F)cccc2F)c(C)c1S(=O)(=O)N1CCOCC1`, the activity change, negative = inhibition was 10.5%.

Take `CC(C)c1ccc(Cn2c(COc3ccccc3)nc3ccccc32)cc1`: the activity change, negative = inhibition is 0.116%.

For `CC1Cc2cc(S(=O)(=O)CCC(=O)Nc3ccc(F)c(Cl)c3)ccc2N1C(=O)C1CC1` (centres undefined), the activity change, negative = inhibition was -8.79%.

As for `Cc1ccc(Cn2c(CCCNC(=O)C3CCCCC3)nc3ccccc32)cc1`, the activity change, negative = inhibition is 10.5%.

In the case of `COc1ccc(OC)c(NC(=O)CSc2nc3ccccc3nc2N2CCCCC2)c1`, the activity change, negative = inhibition was -1.47%.

For the compound `CCC(=O)N1CCc2cc(S(=O)(=O)NC(Cc3ccccc3)C(=O)NCc3ccccc3)ccc21` (centres undefined), the activity change, negative = inhibition was -62% (active).

As to `Cc1ccc(N(CC(=O)NCc2ccc(Cl)cc2)S(=O)(=O)N(C)C)cc1`, the activity change, negative = inhibition was 27%.

As for `O=C(CSc1n[nH]c(-c2cccnc2)n1)Nc1ccnc2ccccc12`, the activity change, negative = inhibition is -30.8% (active).

With `O=C(CSc1ccc([N+](=O)[O-])cn1)Nc1ccc(N2CCOCC2)c(Cl)c1`, the activity change, negative = inhibition is -35.4% (active).

Consider `Cc1cccc(-c2nnc(SCC(=O)N3CCCc4ccccc43)o2)c1`, for which the activity change, negative = inhibition was -12.2%.

Regarding `CCC1=Nc2cc(C(=O)NCCCN3CCOCC3)ccc2Sc2ccc(Br)cc21`, the activity change, negative = inhibition is 11%.

On to `COc1cccc(CN2CCc3nc(SCC(=O)Nc4ccccc4)[nH]c(=O)c3C2)c1`, for which the activity change, negative = inhibition is 3.64%.

In the case of `Nc1nnn(CC(=O)N/N=C/c2ccc(O)cc2)n1`, the activity change, negative = inhibition was -2.2%.
